# Experimental data taken from PubChem BioAssay (NCATS).
# Records with an inconclusive call do not appear. Values without a mark were called inactive. Activity calls are given as the source filed them. Calls come from the whole dose curve; as a rule, active = well fitted inhibition curve with a large enough effect; inconclusive = small, poorly fitted or top-dose-only effect; inactive = flat fitted curve, though single readings scatter.
# Assay: BET inhibitor-based combinations targeting novel dependencies in MECOM-rearranged (r) AML: AML-191 cell line (AID 2202236; note: nearly all actives have a fitted effect of over 35% in size;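 for viability (% of control): plate controls were vehicle wells for no effect and wells without cells for full effect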)
# Conditions: AML-191 viability, CellTiter-Glo luminescence, 48 h; series mostly up to 46 µM; viability (% of control): at the top concentration
# From the text: Ecotropic viral insertion site 1 (EVI1) is located on chromosome 3q26.2 as part of the MECOM (MDS and EVI1 complex) locus. Under normal hematopoiesis, EVI1 is a regulator of hematopoietic stem cell maintenance and self-renewal and EVI1 levels decrease as the cells differentiate. In approximately 5-10% of de novo acute myeloid leukemia (AML) EVI1 is aberrantly expressed, including Chromosomal inv(3)(q21;q26.2) or t(3;3)(q21;q26.2) alterations (MECOM-r) that account for about 50% of AML with EVI1 overexpression 31. AMLs with high levels of EVI1 have a poor prognosis and an overall survival time averaging between 10-14 months. EVI1 overexpression confers resistance in leukemia cells, highlighting the need to develop new targeted therapies for EVI1 overexpressing AMLs.
# Here, we performed an unbiased chemical drug screening by evaluating the single agent activity of a collection of 2,480 oncology-focused, approved and investigational drugs (NCATS Mechanism Interrogation Plates, MIPE v5.0) against a panel of seven AML cell lines. These included four MECOM-r cell-lines (AML-191, AML-194, UCSD-AML1 and HNT-34) and three non-MECOM-r AMLs (MV4-11, OCI-AML3 and SET-2). Exploiting the mechanistic redundancy built in the library, we identified target-level sensitivities in MECOM-r AML cells and relative activity as compared to other AML subtypes.
# A collection of 2480 mechanistically annotated dugs (MIPE v5.0) was used to screen four 3q26.2 rearranged AML cell lines and three non-3q26.2 rearranged AML cell lines. This library purposely exploits redundancy by including multiple inhibitors of key onco-targets, while simultaneously encompassing mechanistic diversity, targeting more than 800 distinct mechanisms of action. Briefly, cells were seeded in 5 uL of growth media using a Multidrop Combi dispenser into 1536 well white polystyrene tissue culture treated plates (Corning) at a density of 500cells/well. For each cell-line, for each of the 2480 drugs in MIPE v5.0 library, an 11-point dose curve was generated via a 1536 pin-tool. Plates were incubated for 48 hr at standard incubator conditions, covered by a stainless steel gasketed lid to prevent evaporation. Cell viability was determined by luminescence based, Cell Titer Glo assay (Promega). In detail, 3 uL of Cell Titer Glo were added to each well and plates were incubated at room temperature for 15 min with a stainless-steel lid in place. Luminescence readings were taken using a Viewlux (PerkinElmer) with a 2 s exposure time per plate. Compound dose-response curves were normalized to DMSO and empty well controls on each plate. Quantitative drug activity data from dose-response curves was determined utilizing area Under the Curve (AUC) and Z-transformed AUC (Z-AUC, a mean-centering transformation applied to each individual cell-line screened).
# Potency is the fitted concentration of half-maximal effect.
Structure (SMILES),Potency,viability (% of control)
COc1cccc2c1C(=O)c1c(O)c3c(c(O)c1C2=O)C[C@@](O)(C(C)=O)C[C@@H]3O[C@H]1C[C@H](N)[C@H](O)[C@H](C)O1,0.186 µM (active),–
CC(c1cc2ccccc2s1)N(O)C(N)=O (stereo not given),–,102%
O=c1ncccn1[C@@H]1O[C@H](CO)[C@@H](O)[C@H]1O,–,99.6%
CO[C@H]1C(=O)[C@]2(C)[C@@H](OC)C[C@H]3OC[C@@]3(OC(C)=O)[C@H]2[C@H](OC(=O)c2ccccc2)[C@]2(O)C[C@H](OC(=O)[C@H](O)[C@@H](NC(=O)OC(C)(C)C)c3ccccc3)C(C)=C1C2(C)C,0.0037 µM (active),–
CCCNC(=O)c1cn2ncnc(Nc3cc(C(=O)NC4CC4)ccc3C)c2c1C,–,107%
CN1CCN(C(=O)[C@H]2[C@@H](C(=O)O)[C@H]3CC[C@@H]2O3)CC1,–,93.9% [at 8.46 µM]
C=CC[N+]1([C@H]2C[C@H]3[C@@H]4CC[C@H]5C[C@H](O)[C@@H](N6CCOCC6)C[C@]5(C)[C@H]4CC[C@]3(C)[C@H]2OC(C)=O)CCCC1,–,113%
c1ccc2[nH]c(-c3cscn3)nc2c1,18.6 µM (active),–
C=CC(=O)Nc1cccc(Nc2nc(Nc3ccc(N4CCN(C(C)=O)CC4)cc3OC)ncc2C(F)(F)F)c1,9.34 µM (active),–
C[C@H]1O[C@@H](O[C@H]2[C@@H](O)C[C@H](O[C@H]3[C@@H](O)C[C@H](O[C@H]4CC[C@@]5(C)[C@H](CC[C@@H]6[C@@H]5C[C@@H](O)[C@]5(C)[C@@H](C7=CC(=O)OC7)CC[C@]65O)C4)O[C@@H]3C)O[C@@H]2C)C[C@H](O)[C@@H]1O,0.132 µM (active),–
C=CC(=O)Nc1cc(N2CCN(CC)CC2)ccc1Nc1cc(N(C)C(=O)Nc2c(Cl)c(OC)cc(OC)c2Cl)ncn1,–,85.9%
COc1cc(Nc2cnc(C#N)c(O[C@H](C)CN(C)C)n2)ncc1-c1cnn(C)c1,1.86 µM (active),–
COc1ccc2nc(S(=O)Cc3ncc(C)c(OC)c3C)[nH]c2c1 (stereo not given),–,98.6%
CC1(C)OC2=C(C(=O)c3ccccc3C2=O)[C@H](NCc2ccccc2)[C@@H]1O,7.42 µM (active),–
CC(C)n1cc(-c2ccc3c(c2)N(C)CC3)c2c(NS(=O)(=O)c3ccn(C)n3)ccnc21,–,103%
COc1cc([C@@H](CC(=O)O)c2ccc(C)c(CN3C[C@@H](C)Oc4ccccc4S3(=O)=O)c2)cc2nnn(C)c12,–,83.6%
CCCC1(CCC)CCC2(CCN(CCCN(CC)CC)C2)CC1,9.34 µM (active),–
O=C(O)/C(S)=C/c1ccc(I)cc1,–,96.2%
Clc1ccc(C(Cn2ccnc2)OCc2ccsc2Cl)c(Cl)c1 (stereo not given),23.5 µM (active),–
O=C(/C=C/c1ccc2ccc(C(F)(F)F)cc2n1)c1ccncc1,1.86 µM (active),–

Structure (SMILES),Potency,viability (% of control)
Cc1nc(NC(=O)N2CCC[C@H]2C(N)=O)sc1-c1csc(C(C)(C)C)n1,16.6 µM (active),–
O=C(c1ccc(Nc2nc(C3CC3)cn3c(-c4cn[nH]c4)cnc23)c(F)c1)N1CCOCC1,20.9 µM (active),–
O=C(Nc1ccccc1)Nc1ccc(-c2ccc(C(=O)[C@@H]3CCC[C@H]3C(=O)O)cc2)cc1,–,113%
COc1ccc([C@@H]2CC(=O)c3c(O)cc(O[C@@H]4O[C@H](CO[C@@H]5O[C@@H](C)[C@H](O)[C@@H](O)[C@H]5O)[C@@H](O)[C@H](O)[C@H]4O)cc3O2)cc1O,–,113%
O=C(Nc1cc(Oc2cc(F)c(NC(=O)C3(C(=O)Nc4ccc(F)cc4)CC3)cc2F)ccn1)C1CC1,16.6 µM (active),–
Cc1c(F)cccc1NC(=O)Nc1ccc(Cl)c(S(=O)(=O)[C@H]2CCCNC2)c1O,–,108%
O=C(NC[C@H](O)CO)c1ccncc1Nc1ccc(I)cc1F,0.525 µM (active),–
Cc1ccc(-c2nn(C(C)(C)CNC(=O)c3ccncc3)c3ncnc(N)c23)cc1,7.42 µM (active),–
CCC1=C[C@@H]2CN(C1)Cc1c([nH]c3ccccc13)[C@@](C(=O)OC)(c1cc3c(cc1OC)N(C)[C@H]1[C@@](O)(C(=O)OC)[C@H](OC(C)=O)[C@]4(CC)C=CCN5CC[C@]31[C@@H]54)C2,0.645 µM (active),–
C/C(=C\c1csc(C)n1)[C@@H]1C[C@@H]2O[C@]2(C)CCC[C@H](C)[C@H](O)[C@@H](C)C(=O)C(C)(C)[C@@H](O)CC(=O)N1,0.0235 µM (active),–
C[C@H](NC(=O)CCC(F)(F)F)C(=O)N[C@@H]1C(=O)N(CCO)c2ncccc2-c2ccccc21,–,94.6%
N=C(N)c1ccc(OCCCCCOc2ccc(C(=N)N)cc2)cc1,18.6 µM (active),–
O=C(C[C@@H]1C/C=C\CCC(=O)O[C@H](c2ccccc2)CNC1=O)NCc1ccc(Cl)cc1,–,105%
CC[C@H](C)C(=O)O[C@H]1C[C@H](O)C=C2C=C[C@H](C)[C@H](CC[C@@H](O)C[C@@H](O)CC(=O)O)[C@H]21,–,98.7%
NS(=O)(=O)Oc1ccc2c3c(c(=O)oc2c1)CCCCC3,–,103%
Cc1[nH]cnc1CN1CCN(C(=O)N[C@@H](CC(C)C)C(=O)O)[C@@H](Cc2ccccc2)C1=O,–,111%
CC(C)(C)c1nc2c3cc[nH]c(=O)c3c3cc(F)ccc3c2[nH]1,0.662 µM (active),–
CCO[C@@H]1OC(=O)C[C@@H]1NC(=O)[C@@H]1CCCN2C(=O)CC[C@H](NC(=O)c3nccc4ccccc34)C(=O)N12,–,114%
[2H]C([2H])([2H])C(O)([C@@H](C)/C=C/[C@@H](C)[C@H]1CC[C@H]2/C(=C/C=C3C[C@@H](O)C[C@H](O)C3)CCC[C@]12C)C([2H])([2H])[2H],14.8 µM (active),–
CO[C@H]1/C=C/O[C@@]2(C)Oc3c(C)c(O)c4c(O)c(c(/C=N/N5CCN(C)CC5)c(O)c4c3C2=O)NC(=O)/C(C)=C\C=C\[C@H](C)[C@H](O)[C@@H](C)[C@@H](O)[C@@H](C)[C@H](OC(C)=O)[C@@H]1C,–,85%
